# Shown are actives, neighbours in structure and some others; about 7.9% of the full set was active somewhere.
# KB-3-1 tox = kills parental KB-3-1 adenocarcinoma cells; hit rate 1.4% among 400,000; KB-3-1 viability, CellTiter-Glo ATP luminescence, 72 h; AID 1347075; Potency, µM (series often up to 46.1 µM), actives largely listed as cytotoxic; further: on the % scale 0 is the no-effect control and ±100 the full control effect; nearly all actives have a fitted effect of over 60% in size
#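 Multi-concentration cytotoxicity screen in KB-3-1 cells grown in DMEM lacking phenol red with 10% FBS. After 72 h at 37 °C with compound, ATP-dependent luminescence was recorded.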
# SW480 rerep = DNA re-replication induction in SW480 cells | hit rate 1.8% among 340,000 | Potency, µM (highest dose often 46.1 µM), for inactives: at the highest dose re-replication activation, usual class: activators | AID 624297 | SW480 DNA re-replication, Hoechst DNA content imaging, 48 h; further: % of control where 0% means no effect; nearly all actives have a fitted effect of over 55% in size
#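 Treated cells incubate 48 hr (37 C, 5% CO2), are stained 40 min with Hoechst, and nuclear fluorescence is enumerated; a rise in nuclei with high DNA signal marks re-replication.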
# HT1080NT lethal = kills 2HG-producing HT-1080-NT fibrosarcoma cells | HT-1080-NT fibrosarcoma viability, CellTiter-Glo ATP luminescence, 48 h | Potency, µM (titrated, usually from 46.1 µM), for the others: at the highest dose activity, negative = less viability, usual class: cytotoxic | hit rate 1.6% among 360,000 | AID 686970;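 further: NT is the 2HG producing partner of a matched IDH1 knockdown line; 0% = DMSO-treated cells and -100% = media-only wells without cells; nearly all actives have a fitted effect of over 55% in size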
#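 Compounds were tested in concentration-response format on HT-1080-NT cells for 48 hours at 37 degrees C. Cell viability came from CellTiter-Glo luminescence; curves were classified by r2, response magnitude and activity.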
# HT1080 IDH1KD tx = kills HT-1080 cells with IDH1 knockdown; hit rate 2% among 360,000; Potency, µM (series often up to 46.1 µM), for inactives: at the top dose activity, negative = toxicity, most hits filed as cytotoxic; HT-1080 IDH1 knockdown viability, ATP luminescence, 48 h;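 further: 0% = DMSO wells and -100% = cell-free medium wells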
#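 % activity derives from luminescence (CellTiter-Glo), normalised to DMSO and no-cell wells. HT-1080-IDH1KD cells, 750/well, had 48 h compound exposure at 37 °C.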
# MCF10A rerep = inducers of DNA re-replication in MCF 10A breast cells; MCF 10A DNA re-replication, Hoechst nuclear intensity, 48 h; Potency, µM (doses to about 46.1 µM), for inactives: top-dose activity, positive = re-replication, hits mostly activators; hit rate 2.9% among 350,000; further: % of control where 0% means no effect; nearly all actives have a fitted effect of over 50% in size
# KB-V1 cytotox = KB-V1 MDR subline cytotoxicity; KB-V1 MDR cells viability, CellTiter-Glo, 72 h; Potency, µM (titrated, usually from 46.1 µM), usual class: cytotoxic; hit rate 3.4% among 400,000; further: on the % scale 0 is the no-effect control and ±100 the full control effect; nearly all actives have a fitted effect of over 60% in size
#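 Cytotoxicity toward P-gp-expressing KB-V1 cells was determined as loss of CellTiter-Glo luminescence after 72 h at 37 degrees C. Compounds were tested in quantitative HTS format across a concentration range, with curves fitted to normalized data.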
# The depositor's hits bear a star; i = inactive; ? = inconclusive; nt = no result shown; ! = a repeat was not active; [ ] = dose if it differs, or a comment. The call rests on the fitted dose curve; in most records, active means well fitted curve in the direction sought with a large enough effect; inconclusive means small, poorly fitted or top-dose-only effect, or another doubt; inactive means no such curve, though single readings can be large; an effect the other way counts as inactive or inconclusive. Potency means the concentration at half of the fitted maximal effect.
SMILES,KB-3-1 tox,SW480 rerep,HT1080NT lethal,HT1080 IDH1KD tx,MCF10A rerep,KB-V1 cytotox
COc1ccc(-c2c(-c3ccsc3)oc(=O)c3cc(OC)c(OC)cc23)cc1,i,-8%,13%,9%,1%,i
CCN(C(=O)CSc1nnc(-c2cc(OC)c(OC)c(OC)c2)o1)c1ccccc1,i,nt,nt,nt,nt,?
COc1ccc(NC2=NC3(CCCCC3)N=C(N)N2)cc1,i,-2%[9.22 µM],11%,8%,0%,i
COc1ccccc1NC(=O)Nc1cc(NC(=O)Nc2ccccc2OC)c(C)nc1C,i,?,16µM*,16µM*,?,i
COc1ccc(CN2C(=O)N(c3ccc(C)cc3)C(=O)C2CC(=O)Nc2ccccc2)cc1OC (configuration not stated),i,nt,nt,nt,nt,i
O=c1c(Cl)c(Cl)cnn1Cc1ccccc1Cl,?,?,?,18µM*,5.8µM*,i
CCOc1ccc(-n2c(SCC(=O)Nc3ccc(CC)cc3)nc3c(oc4ccccc43)c2=O)cc1,i,nt,nt,nt,nt,i
O=C(NNc1ccc(Cl)cc1)c1sccc1Cl,i,1%,?,8.2µM*,?,i
CC(=O)N1CCc2cc(S(=O)(=O)CCC(=O)Nc3ccc(C)cc3Br)ccc21,i,nt,nt,nt,nt,i
O=C(CSc1nc2c([nH]c3ccccc32)c(=O)n1-c1ccc(Cl)cc1)N1CCCCCC1,i,nt,nt,nt,nt,i
Cc1ccc2occ(-c3cc(-c4ccccc4)nc4c3COc3ccccc3-4)c(=O)c2c1,i,nt,nt,nt,nt,i
COc1cccc(-c2cc(C(=O)NCC3CCCO3)c3ccccc3n2)c1 (configuration not stated),i,-48%,6%,7%,14%,12µM*
Cc1ccc(C)c(S(=O)(=O)N2CCCCC2CCNC(=O)C(=O)NCc2ccccn2)c1 (configuration not stated),i,-9%,9%,1%,3%,?
C=C1C(=O)O[C@H]2C[C@H]1[C@@H](OC(C)=O)C/C(C)=C/CC/C(C)=C\CC[C@]2(C)O,i,23µM*,13µM*,16µM*,?,i
COc1cccc(NS(=O)(=O)c2ccc3c(c2)[C@H]2C=CC[C@H]2[C@@H](c2ccccc2Cl)N3)c1,?,nt,nt,nt,nt,i
COc1ccc(CCNC(=O)CCc2c(C)c3ccc(O)c(C)c3oc2=O)cc1,i,nt,nt,nt,nt,i
COc1ccc(N2CCN(C(=O)Cc3ccc(Br)cc3)CC2)cc1,i,-8%,-8%,-1%,8%,21µM*
Cc1ccc(/C=C2/SC(=S)N(CCC(=O)N3CCN(C)CC3)C2=O)cc1,?,1%,-1%,-18%,19%,i
CCCCC(=O)Nc1c(C(=O)N2CCN(c3ccccc3)CC2)oc2ccccc12,i,nt,nt,nt,nt,i
CC/C(=N\Nc1ccccc1[N+](=O)[O-])c1ccc(O)cc1,i,-5%,?,21µM*,?,i
O=C(CSc1nc(-c2ccccc2)cs1)N1CCN(C(=O)c2ccco2)CC1,i,7%,3%,-4%,1%,18µM*
COc1ccc(C2=NC(c3ccccc3)CO2)cc1 (configuration not stated),nt,6%,nt,nt,3%,nt
O=C(c1ccc2c3c(cccc13)CC2)C1CCCN(Cc2ccncc2)C1 (configuration not stated),i,?,13µM*,-6%,?,?
Cc1cc(C(=O)Nc2c(C)nc3ccccn3c2=O)ccc1[N+](=O)[O-],i,nt,nt,nt,nt,i
CCOC(=O)N1CC=C2C(C#N)=C(N)C(C#N)(C#N)[C@H](c3cccs3)C2C1 (some centres not stated),i,4%,?,?,13%,9.2µM*
